Source: PubChem BioAssay (NCI)
This is part of a sample that, as a whole, favours compounds with a hit. Of some 83,000 tested, about 20% had one in any assay.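 A percent growth of 40 corresponds to 60% growth inhibition; 0 means no net growth; -100 means all cells died. Active threshold: below 10.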 Active and inactive are the calls of the source.

Tests used:
Experiment in all cases: NCI-60 one-dose screen, 48 h (100 = growth as untreated, 0 = no growth, -100 = all killed)
Details in all cases: 10 µM unless noted
MOLT-4 leukemia = system: MOLT-4 leukemia
RPMI-8226 leukemia = system: RPMI-8226 leukemia
OVCAR-8 ovarian = system: OVCAR-8 ovarian
OVCAR-5 ovarian = system: OVCAR-5 ovarian
OVCAR-4 ovarian = system: OVCAR-4 ovarian
SK-OV-3 ovarian = system: SK-OV-3 ovarian
IGROV1 ovarian = system: IGROV1 ovarian
OVCAR-3 ovarian = system: OVCAR-3 ovarian
HS 578T breast = system: HS 578T breast
NCI/ADR-RES ovarian = system: NCI/ADR-RES ovarian
T-47D breast = system: T-47D breast
MDA-MB-435 melanoma = system: MDA-MB-435 melanoma
SW-620 colon = system: SW-620 colon
MCF7 breast = system: MCF7 breast
HCT-116 colon = system: HCT-116 colon
HCC-2998 colon = system: HCC-2998 colon
KM12 colon = system: KM12 colon
BT-549 breast = system: BT-549 breast

Measured: growth

CC1=C(CN)C2=C(C)C3(CC3)[C@@](C)(O)C(=O)C2=C1
inactive: MOLT-4 leukemia 96.7% | RPMI-8226 leukemia 114% | OVCAR-8 ovarian 84.2% | OVCAR-5 ovarian 97.9% | OVCAR-4 ovarian 93.2% | SK-OV-3 ovarian 102% | IGROV1 ovarian 94.8% | OVCAR-3 ovarian 101% | HS 578T breast 86% | NCI/ADR-RES ovarian 93.8% | T-47D breast 88.6% | MDA-MB-435 melanoma 97.9% | SW-620 colon 90.7% | MCF7 breast 85.1% | HCT-116 colon 90.4% | HCC-2998 colon 92% | KM12 colon 101%

NC(=Nc1ccccc1)N[N+](=O)[O-]
inactive: MOLT-4 leukemia 89.2% | RPMI-8226 leukemia 104% | OVCAR-8 ovarian 119% | OVCAR-5 ovarian 91.4% | OVCAR-4 ovarian 96.5% | SK-OV-3 ovarian 98.4% | IGROV1 ovarian 121% | OVCAR-3 ovarian 110% | HS 578T breast 97.5% | NCI/ADR-RES ovarian 101% | T-47D breast 97% | BT-549 breast 88.5% | MDA-MB-435 melanoma 118% | SW-620 colon 97.8% | MCF7 breast 100% | HCT-116 colon 101% | HCC-2998 colon 98.8% | KM12 colon 106%

C=CCCCCCCCCC(=O)[O-].C=CCCCCCCCCC(=O)[O-].[Zn+2]
inactive: MOLT-4 leukemia 103% | RPMI-8226 leukemia 95.2% | OVCAR-8 ovarian 96.6% | OVCAR-5 ovarian 106% | OVCAR-4 ovarian 115% | SK-OV-3 ovarian 112% | IGROV1 ovarian 105% | OVCAR-3 ovarian 118% | HS 578T breast 105% | NCI/ADR-RES ovarian 99.2% | BT-549 breast 108% | MDA-MB-435 melanoma 100% | SW-620 colon 102% | MCF7 breast 108% | HCT-116 colon 101% | HCC-2998 colon 107% | KM12 colon 94.3%

CCN(CC)CCOC(=O)C(OC(C)C)(c1ccccc1)c1ccccc1
inactive: MOLT-4 leukemia 93.1% | RPMI-8226 leukemia 102% | OVCAR-8 ovarian 106% | OVCAR-5 ovarian 92.9% | OVCAR-4 ovarian 103% | SK-OV-3 ovarian 94.4% | IGROV1 ovarian 87.2% | OVCAR-3 ovarian 97.3% | HS 578T breast 93.4% | NCI/ADR-RES ovarian 100% | T-47D breast 93.8% | MDA-MB-435 melanoma 103% | SW-620 colon 91.5% | MCF7 breast 95.3% | HCT-116 colon 78.4% | KM12 colon 101%

CC1[C@H](C)OC(=O)CC(O)CC(O)CC(O)CCC(O)C(O)C[C@]2(O)CC(O)C(C(=O)O)C(CC(OC3O[C@H](C)[C@@H](O)[C@H](N)[C@@H]3O)/C=C/C=C/C=C/C=C/CC/C=C/C=C/[C@H](C)[C@H]1O)O2 (some centres not stated)
inactive: MOLT-4 leukemia 122% | RPMI-8226 leukemia 106% | OVCAR-8 ovarian 92% | OVCAR-5 ovarian 95.4% | OVCAR-4 ovarian 102% | SK-OV-3 ovarian 110% | IGROV1 ovarian 101% | OVCAR-3 ovarian 109% | HS 578T breast 97% | NCI/ADR-RES ovarian 93.2% | T-47D breast 108% | BT-549 breast 105% | MDA-MB-435 melanoma 102% | SW-620 colon 99.5% | HCT-116 colon 97% | HCC-2998 colon 103% | KM12 colon 106%

CCOC(=O)CCC(NC(=O)C(Cc1ccc(N(CCCl)CCCl)cc1)NC=O)C(=O)OCC (configuration not stated)
inactive: RPMI-8226 leukemia 30.6% | OVCAR-8 ovarian 44.5% | OVCAR-5 ovarian 42.9% | OVCAR-4 ovarian 61.4% | SK-OV-3 ovarian 135% | IGROV1 ovarian 67.2% | HS 578T breast 51.8% | NCI/ADR-RES ovarian 67.2% | BT-549 breast 69.6% | MDA-MB-435 melanoma 21.1% | SW-620 colon 51.5% | MCF7 breast 22.1% | HCT-116 colon 61.5% | HCC-2998 colon 46.9% | KM12 colon 82.7%
active: MOLT-4 leukemia 5.13% | OVCAR-3 ovarian -17.4%

CC1=C(CCCOC(=O)CN)C2=C(C)C3(CC3)[C@@](C)(O)C(=O)C2=C1
inactive: MOLT-4 leukemia 84.5% | RPMI-8226 leukemia 88.8% | OVCAR-8 ovarian 73.8% | OVCAR-5 ovarian 114% | OVCAR-4 ovarian 85% | SK-OV-3 ovarian 51.3% | IGROV1 ovarian 32.8% | OVCAR-3 ovarian 101% | HS 578T breast 93.9% | NCI/ADR-RES ovarian 84.7% | BT-549 breast 65.8% | MDA-MB-435 melanoma 101% | SW-620 colon 91.5% | MCF7 breast 71.1% | HCT-116 colon 71.5% | HCC-2998 colon 85.1% | KM12 colon 100%

O=[N+]([O-])c1ccc([Se]C2CCCCC2Cl)c([N+](=O)[O-])c1 (configuration not stated)
inactive: MOLT-4 leukemia 73.2% | RPMI-8226 leukemia 82.8% | OVCAR-8 ovarian 59.7% | OVCAR-5 ovarian 101% | OVCAR-4 ovarian 78.8% | SK-OV-3 ovarian 106% | IGROV1 ovarian 70.8% | OVCAR-3 ovarian 88.2% | HS 578T breast 22.2% | NCI/ADR-RES ovarian 79% | BT-549 breast 60.8% | MDA-MB-435 melanoma 55.3% | SW-620 colon 106% | MCF7 breast 91.4% | HCT-116 colon 46.6% | HCC-2998 colon 98.8%

CN1CC(=O)N(O)C1(C)c1cccnc1 (configuration not stated)
inactive: MOLT-4 leukemia 97.2% | RPMI-8226 leukemia 105% | OVCAR-8 ovarian 99.3% | OVCAR-5 ovarian 95.6% | OVCAR-4 ovarian 111% | SK-OV-3 ovarian 91.6% | IGROV1 ovarian 102% | OVCAR-3 ovarian 107% | HS 578T breast 108% | NCI/ADR-RES ovarian 104% | BT-549 breast 95.7% | MDA-MB-435 melanoma 97.4% | SW-620 colon 111% | MCF7 breast 98.7% | HCT-116 colon 102% | HCC-2998 colon 98.7% | KM12 colon 108%
